Bioassay records: PubChem, National Center for Advancing Translational Sciences (NCATS)
GCN5L2 inh – GCN5L2 (KAT2A) acetyltransferase inhibition. Q92830. GCN5L2 HAT assay, ThioGlo1 CoA-SH fluorescence. Potency, µM (titrated, usually from 58.9 µM), without a hit: at the highest dose activity change, negative = inhibition, usual class: inhibitors. 0.21% of 390,000 active
Target sequence (Q92830 whole entry, looked up): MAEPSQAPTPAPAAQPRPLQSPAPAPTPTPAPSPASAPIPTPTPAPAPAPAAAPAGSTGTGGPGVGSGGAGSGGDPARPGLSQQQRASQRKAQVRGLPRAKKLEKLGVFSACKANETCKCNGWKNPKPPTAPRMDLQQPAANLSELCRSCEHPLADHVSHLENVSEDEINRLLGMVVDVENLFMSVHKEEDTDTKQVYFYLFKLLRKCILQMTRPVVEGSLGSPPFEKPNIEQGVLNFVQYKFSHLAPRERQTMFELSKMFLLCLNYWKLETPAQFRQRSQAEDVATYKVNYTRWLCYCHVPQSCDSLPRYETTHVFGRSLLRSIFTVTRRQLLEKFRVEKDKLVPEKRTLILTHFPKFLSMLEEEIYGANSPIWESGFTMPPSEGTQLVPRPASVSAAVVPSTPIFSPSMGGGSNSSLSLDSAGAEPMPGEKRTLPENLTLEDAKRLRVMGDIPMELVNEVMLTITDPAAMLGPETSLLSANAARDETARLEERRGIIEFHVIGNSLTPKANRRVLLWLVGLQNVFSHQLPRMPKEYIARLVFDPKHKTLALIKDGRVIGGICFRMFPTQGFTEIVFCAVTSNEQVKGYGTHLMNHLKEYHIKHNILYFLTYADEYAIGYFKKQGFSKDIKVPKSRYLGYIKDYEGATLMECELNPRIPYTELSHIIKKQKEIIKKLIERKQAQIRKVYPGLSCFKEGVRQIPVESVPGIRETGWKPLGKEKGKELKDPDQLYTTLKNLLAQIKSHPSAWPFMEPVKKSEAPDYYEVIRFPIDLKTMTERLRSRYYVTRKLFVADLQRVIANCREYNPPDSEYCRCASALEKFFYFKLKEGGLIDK
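Preincubate 20nM GCN5L2 with compound 15 min, RT → add 50uM ThioGlo1 + 75uM H3(1-25) + 70uM acetyl-CoA → read fluorescence 0 and 20 min. Primary qHTS; fluorescent artifacts likely.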
PLK1 PBD block – PLK1 (human) polo-box domain binding inhibition | 2.8% of 360,000 active | AID 720504 | Potency, µM, inactives show max response, negative = inhibition, actives largely listed as inhibitors | P53350 | Plk1 PBD binding of FITC phosphopeptide, fluorescence polarization; further: series mostly up to about 57 µM; nearly all actives have a fitted effect of over 65% in size
12-LOX inh – blocks human arachidonate 12S-lipoxygenase; Potency, µM (doses to about 108 µM), without a hit: at the highest dose activity change, negative = inhibition, most hits filed as inhibitors; 1.1% of 580,000 active; P18054; AID 1671190; purified 12hLO, xylenol orange hydroperoxide absorbance
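Hydroperoxide product was detected by ferrous iron/xylenol orange as the 573 to 405 nm absorbance ratio. Arachidonic acid at 40 uM (final) was turned over for 30 min at room temperature by 150 nM human 12hLO, pH 7.0 Hepes buffer, after 15 min compound preincubation.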
VDR inh – blocks the human vitamin D receptor; P11473; VDR-SRC2-3 peptide fluorescence polarization, 2 h; Potency, µM, without a hit: max response, negative = inhibition, usual class: inhibitors; 0.93% of 400,000 active; AID 504847
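Signal is fluorescence polarization, reporting how far test compounds block the interaction of VDR with the SRC2-3 coregulator peptide after a 2 h room-temperature incubation.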
Numbers without * were called inactive; ? = inconclusive; nt = no result shown; [ ] = dose if it differs, or a comment. Rows were chosen to be rich in hits. Some 3% of all compounds tested hit in one or more screens of this group. The call rests on the fitted dose curve; in most records, active means well fitted curve in the direction sought with a large enough effect; inconclusive means small, poorly fitted or top-dose-only effect, or another doubt; inactive means no such curve, though single readings can be large; an effect the other way counts as inactive or inconclusive. On the % scale 0 is the no-effect control and ±100 the full control effect; potency means the concentration at half of the fitted maximal effect.

SMILES	GCN5L2 inh	PLK1 PBD block	12-LOX inh	VDR inh
O=c1[nH]c2ccc(NCc3ccc(-c4ccc(Br)cc4)o3)cc2[nH]1	-9%	nt	10µM*	8%
CC(=O)Oc1ccc2c(=O)c(-c3ccc4c(c3)OCCCO4)c(C)oc2c1	nt	nt	-8%	nt
Cc1ccc(-c2csc(NC(=O)c3cccc(C)c3)c2C(=O)O)cc1	nt	?	?	-22%
CCCCCNC(=O)C(C1CC1)n1c(=O)c(-c2ccco2)nc2ccccc21 (stereo not drawn)	nt	-20%	35µM*	nt
Cc1noc(C)c1-c1ccc2ncnc(NC3CCNCC3)c2c1	?	nt	?	45µM*
Fc1ccc(-n2[nH]nnc2=S)cc1N1CCCC1	-13%	?	8.9µM*	-36%
CCCSc1nc(N)c2c3c(sc2n1)CN(C)CC3	0%	?	nt	9%
O=C(O)c1ccc(-c2ccc(Cl)cc2Cl)o1	2%	-5%	?	-12%
COc1ccc(NC(=O)CCN2CCOCC2)c(OC)c1	-3%	-4%	111%	-13%
COc1cc(C(=O)OCC(=O)c2cc(C)n(C)c2C)cc(OC)c1OC	-9%	17µM*	0%	?
COc1cccc2cc(C(=O)NCCOc3cccc(C)c3)c(=O)oc12	nt	nt	-6%	nt
O=C(Nc1ccc2c(c1)OCCCO2)c1ccccc1SCc1cccs1	nt	nt	16µM*	nt
CC(C(=O)N1CCN(C=O)CC1)N1C(=O)c2ccccc2C1=O (stereo not drawn)	-8%	19µM*	0%	-15%
CCOC(=O)c1c(NC(=O)c2cc(-c3ccc(OC)c(OC)c3)on2)sc(C)c1C	-5%	nt	-27%	-8%
CC(=O)N(c1ccccc1)C1SC(=O)N(c2ccccc2)C1=O (stereo not drawn)	-5%	21µM*	15%	17%
CCOC(=O)c1c(NC(=O)CN(C)C)sc(C(=O)N(CC)CC)c1C	-13%	-4%	0%	12%
CCN(CC)c1ccc(N=C2C=CC(=O)C=C2NC(C)=O)cc1	nt	-16%	?	71µM*
CC#CCn1cc2c3c(cccc31)[C@H](CC(C)C)N[C@H](C(=O)NCc1ccccc1)C2	nt	nt	33%[176 µM]	nt
OC(CC#CCN1CCCCCC1)(c1ccccc1)c1ccc(-c2ccccc2)cc1 (stereo not drawn)	nt	nt	18µM*	nt
C=CCNC(=S)NNC(=O)C1CC1	nt	nt	1%	nt
CCN(CC)CC(=O)c1c(C)n(C)c2ccc(OC)cc12	nt	nt	7.9µM*	nt
O=C(NCC(O)COc1ccc(C(F)(F)F)cc1)C1CCCC1 (stereo not drawn)	nt	nt	1%	nt
Cc1ccc(NC(=O)C(c2ccccc2)C2CCCC2)cc1C (stereo not drawn)	nt	nt	13%	nt
O=C(Nc1ccc(S(=O)(=O)N2CCCCC2)cc1)c1cc2c(=O)n3ccccc3nc2s1	nt	nt	3%	nt
CCC1CCc2c(sc(NC(=O)CSc3nc(-c4ccco4)cc(C(F)(F)F)n3)c2C#N)C1 (stereo not drawn)	-6%	24µM*	-10%	-10%
SMILES	GCN5L2 inh	PLK1 PBD block	12-LOX inh	VDR inh
CC(=O)Nc1ccccc1-c1c(C)nn2c1N(C(=O)Cc1cccc(Cl)c1)CCC2	nt	nt	2%[176 µM]	nt
Cc1ccc2nc(N3C(=O)C(O)=C(C(=O)c4ccc(C)o4)C3c3ccc(O)cc3)sc2c1 (stereo not drawn)	?	?	28µM*	?
Cc1[nH][nH]c(=O)c1C(c1c(C)[nH][nH]c1=O)c1cn(C)c2ccccc12	-28%	-18%	?	5%
COc1ccc(C(=O)NC(=S)Nc2cccc3cc(O)ccc23)cc1OC	-14%	?	10µM*	-5%
Cc1cccc(CNc2nc(-c3ccoc3)nc3ccccc23)c1	-9%	nt	?	?
N#Cc1cccc(NC(=O)N[C@H]2[C@H](O)[C@@H](N3CCC(Cc4ccccc4)CC3)[C@@H]3OC[C@H]2O3)c1	nt	nt	45µM*	nt
Nn1c(SCC(=O)N2CCCCCC2)nnc1-c1cccs1	nt	nt	0%	nt
O=c1cc(N2CCOCC2)oc2c(-c3cccc(F)c3)nccc12	nt	nt	1%[176 µM]	nt
COc1ccc2nc(-c3ccc4c(c3)OCO4)cc(C(=O)NCCN3CCOCC3)c2c1	nt	nt	40µM*	nt
COc1cc2c(cc1NC(=O)CN1CCN(S(=O)(=O)c3ccccc3F)CC1)oc1ccccc12	-5%[0.501 µM]	3.4µM*	-2%	-21%
Cc1ccc(C)c(C(=O)/C=C\N(C)C)c1	nt	nt	28%	nt
CCS(=O)(=O)N1CCC(NC(=O)c2cccc(NC(=O)c3cccs3)c2)CC1	nt	nt	5%	nt
O=C(COc1cccc(Cl)c1)NNC(=S)Nc1ccccc1	0%	24µM*	-28%	?
COc1ccc(C(=O)N/N=C/c2ccc(OC)c(COc3ccc(F)cc3)c2)cc1	-11%	-7%	-18%	-18%
Cc1cc(C(=O)COC(=O)c2nccnc2N)c(C)n1C	0%	-9%	-11%	5%
COc1cc(CC(=O)Nc2cc(S(=O)(=O)N3CCCCC3)ccc2C)cc(OC)c1OC	nt	nt	22µM*	nt
O=C(Cc1ccc2c(c1)CCC2)NC(c1ccc(F)cc1)c1cccs1 (stereo not drawn)	nt	nt	-27%	nt
CCCC(c1nnnn1Cc1cccs1)N1CCN(C2CCCC2)CC1 (stereo not drawn)	-18%	27µM*	?	-27%
CN(C)/C=C1\Oc2ccc3ccccc3c2C1=O	-23%	-9%	5µM*	0%
CN1CCN(CCOc2ccc(-c3ccccc3)cc2)CC1	-4%	-2%	?	5%
C=C(CCC12O[C@H](C(=O)O)[C@@](O)(C(=O)O)[C@](C(=O)O)(O1)[C@H](OC(=O)/C=C/[C@@H](C)C[C@@H](C)CC)[C@H]2O)[C@@H](OC(C)=O)[C@H](C)Cc1ccccc1	5µM*	nt	nt	?
COc1ccc(CNC(=O)NC(c2ccccc2)c2ccncc2)cc1 (stereo not drawn)	nt	nt	3%	nt
CN(C)C(=O)NC1c2ccccc2-c2ccccc21	-4%	-1%	0%	13%
CC(=O)N1CCc2c(sc(NC(=O)Cc3ccc(C)cc3C)c2C#N)C1	0%	27µM*	32%	?
O=C(Nc1ccccc1C(=O)N1CCCCC1)NC1CCCCC1	4%	21µM*	2%	-19%
SMILES	GCN5L2 inh	PLK1 PBD block	12-LOX inh	VDR inh
CCOc1ccc(NC(=O)c2cn(-c3ccc(OCC)cc3)c(=O)c3cc(OC)c(OC)cc23)cc1	-18%	-8%	0%	17%
COc1ccc(C(=O)N2CCN(c3ccc(NC(=O)c4cccs4)cc3)CC2)cc1	0%	-1%	64%	1%
COc1ccc(-c2cc(C(=O)NCc3ccc(F)cc3)c3ccccc3n2)c(OC)c1	nt	nt	16µM*	nt
COc1ccccc1NC(=O)O/N=C(\N)c1ccccc1	6%	11µM*	16%	?
Cc1ccc(Cl)cc1NC(=O)Nc1cc2c(cc1Oc1ccccc1)n(C)c(=O)n2C	nt	nt	6%	nt
O=C(Nc1ccc(SC(F)F)cc1)c1cc(-c2ccccc2)nc2ccccc12	nt	nt	40µM*	nt
CNc1nc2c(s1)C(c1ccc(F)c(F)c1)CC(=O)N2 (stereo not drawn)	nt	nt	-25%	nt
Cc1c(NC(=O)COC(=O)CCC(=O)c2ccc(Cl)cc2)c(=O)n(-c2ccccc2)n1C	-5%	17µM*	-7%	?
O=C(OCC(=O)N1CCN(c2ccccc2)CC1)c1cccc([N+](=O)[O-])c1	0%	-7%	5%	-4%
CC(=O)N1/C(=C/c2ccc(N(C)C)cc2)C(=O)c2ccccc21	-13%	-9%	-16%	32µM*
COc1ccc(NC(=O)c2ccccc2NS(=O)(=O)c2ccc3c(c2)OCCCO3)cc1	nt	nt	35%	nt
Cc1ccc(C(=O)Nc2nc(-c3cccnc3)cs2)o1	-1%	?	-17%	-10%
O=C(O)c1c(Cl)c(Cl)c(Cl)c(Cl)c1-c1c2cc(I)c(=O)c(I)c-2oc2c(I)c(O)c(I)cc12	2µM*	nt	0.86µM*	5.6µM*
COc1cc(C(=S)N2CCN(C(c3ccccc3)c3ccccc3)CC2)cc(OC)c1O	-7%	13µM*	?	?
